{"source": "the supplement of paper PMC6555819", "data": [{"tested_on": "LXRb:RXRa (NR concentration 270 nM, RXRa partner concentration 90 nM)", "assay": "PBM binding z-score (relative to random genomic background probes); higher = stronger binding; sequences stand for … in GC…GCGATTGACAGCGTAGAATGAAGG", "procedure,_shortened": "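Binding z-scores take random background probes as their reference. They come from custom Agilent 4×180K protein-binding microarrays incubated 1 h with ligand-free nuclear receptor dimers, with antibodies against each partner (one per run) detecting binding. Scanned fluorescence was regression-normalized.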", "values": [{"sequence": "CCTAGTTGGTCAGCAGGTCACACACCGGATATGA", "PBM binding z-score": 2}, {"sequence": "AGTCAAAGTTCAGGAGGAGGTAACGTAAAGCACG", "PBM binding z-score": 2.24}, {"sequence": "CCAGACAGGTGAGAAGTTAACTCAGCCTCGATTA", "PBM binding z-score": 0.0436}, {"sequence": "TCGAGTAGGTTAGTCGGGGCATTAAGCCAACATA", "PBM binding z-score": 0.387}, {"sequence": "CCTTCTGGGCCACGAAAGGTCATTGATTCAGTGA", "PBM binding z-score": 4.55}, {"sequence": "TGTCAAAGTTCAAAGGTAACGTTAGTATCCACAC", "PBM binding z-score": 4.65}, {"sequence": "GCGAGTTGGTCAGTAAAAGGTCACACACCGGTCG", "PBM binding z-score": 4.07}, {"sequence": "ATATGTAGGTTAAGGGACATTCAGGTTGGTTCGC", "PBM binding z-score": 0.945}, {"sequence": "CCTATTAGTTGGCCATAAGGGCAACCGAAGCTCG", "PBM binding z-score": -0.00443}, {"sequence": "GCTGCTAGGTCAAATGATGGTCAGCTAAAGCTCG", "PBM binding z-score": 2.44}, {"sequence": "GCAGACAGGTGAAACGCAGGTCACTCAGGGTGGC", "PBM binding z-score": 1.27}, {"sequence": "TCTATTAGTTGATTAGGACAACCGAAACAGCGGA", "PBM binding z-score": 0.807}, {"sequence": "ACTATTAGTTGACTCAGGGCAACCGATACGACGC", "PBM binding z-score": 0.195}, {"sequence": "ATCTCTACGTAAAGATAGTTCAGTGAATGCAAAT", "PBM binding z-score": 0.0178}, {"sequence": "CGTTACGGGTCACGAGGTTATAGCACGACGAGCG", "PBM binding z-score": 4.23}, {"sequence": "TTTCAAAGTTCAAAGGTAACGTAAGTATCCACAC", "PBM binding z-score": 4.86}, {"sequence": "TCTGGCAGGCCAGAGGGTCACTCAAGAGGTACGG", "PBM binding z-score": 1.08}, {"sequence": "TCATATAGGTAAAGGTGTAAGTCGAACGATATGA", "PBM binding z-score": 0.356}, {"sequence": "TTATATAGGTAAAGGTGAAAGTCGAACGATATGA", "PBM binding z-score": 1.2}, {"sequence": "GATACAGGGTCACGGCCAGAGTACGCGTATTGAT", "PBM binding z-score": 4.33}, {"sequence": "GCTAGCAGGCAATTTGGGTCACTCAATGACGGGC", "PBM binding z-score": 0.171}, {"sequence": "CCTAGCCGGCCAGGGTCACTCAAGCATTTCGCTT", "PBM binding z-score": 2.03}]}]}
